Hits are enriched below; roughly 3% of the tested compounds scored in any of these assays.
A549 tox-1 = counter-screen for Nrf2 inhibitors: cytotoxicity in A549 cells | A549 ARE-Fluc cells, CellTiter-Fluor viability, 18-24 h | actives 0.16% (n = 390,000) | Potency, µM (top dose mostly 46 µM), hits mostly inhibitors
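Cytotoxicity counterscreen: CellTiter-Fluor fluorescence was measured in A549 ARE_Fluc cells after 18-24 h of compound exposure in a concentration series. The subsequent BugLite luminescent read reports ARE-luciferase activity.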
GALK inh = galactokinase (human) inhibition; P51570; Purified GALK, Kinase-Glo residual ATP luminescence; Potency, µM (series often up to 57.5 µM), actives largely listed as inhibitors; actives 0.007% (n = 270,000); AID 1868
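GALK at 5 nM final was combined with compound, 35 uM ATP and 100 uM galactose in HEPES pH8.0 with MgCl2 and DTT. The reaction ran one hour at room temperature before luminescent ATP detection.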
TrxR1 substrate = substrates of rat thioredoxin reductase 1; O89049; purified TrxR1 substrate turnover, NADPH consumption readout; Potency, µM (titrated, usually from 114 µM); actives 0.01% (n = 390,000); AID 588456; note: nearly all actives have a fitted effect of over 50% in size
Target sequence (O89049 whole entry, looked up): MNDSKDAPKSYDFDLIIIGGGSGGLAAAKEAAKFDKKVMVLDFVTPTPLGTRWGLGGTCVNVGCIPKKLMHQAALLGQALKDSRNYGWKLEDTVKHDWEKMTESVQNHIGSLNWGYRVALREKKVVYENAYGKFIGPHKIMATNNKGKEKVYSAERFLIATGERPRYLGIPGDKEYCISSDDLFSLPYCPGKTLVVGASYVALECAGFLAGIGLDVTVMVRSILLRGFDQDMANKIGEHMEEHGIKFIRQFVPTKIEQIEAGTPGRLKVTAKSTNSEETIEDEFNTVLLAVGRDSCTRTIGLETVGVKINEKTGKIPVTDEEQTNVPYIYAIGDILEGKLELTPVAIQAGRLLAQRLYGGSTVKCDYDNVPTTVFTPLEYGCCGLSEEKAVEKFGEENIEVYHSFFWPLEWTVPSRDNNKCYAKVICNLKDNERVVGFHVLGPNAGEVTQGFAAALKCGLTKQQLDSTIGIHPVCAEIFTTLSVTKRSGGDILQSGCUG
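Rat TrxR1, dispensed at 90 nM, was prereduced with 400 uM NADPH (final) for 5 min at ~22 deg C, then incubated with compound 15 min before 400 uM selenite. A first-read NADPH fluorescence drop versus no-compound background flagged substrates.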
Nrf2 block = inhibitors of Nrf2 signaling | AID 504444 | A549 ARE-Fluc reporter, luciferase luminescence, 18-24 h | actives 2.1% (n = 360,000) | Potency, µM (titrated, usually from 46 µM), hits mostly inhibitors; note: nearly all actives have a fitted effect of over 60% in size
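Two sequential reads on A549 ARE_Fluc cells exposed to compound for 18-24 h: a CellTiter-Fluor fluorescence read for viability, then a luciferase luminescence read for Nrf2/ARE activity.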
Nrf2 activator = activators of Nrf2 (ARE) signaling. AREc32 ARE-luciferase reporter (MCF7-derived line), luminescence, 24 h. Potency, µM (highest dose often 46.1 µM), most hits filed as activators. actives 0.31% (n = 410,000); note: nearly all actives have a fitted effect of over 65% in size
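Luminescent ARE reporter assay in AREc32_Fluc cells: overnight plating at 37 deg C, 24 hr compound incubation, Steady-Glo added, 30 min RT before reading.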
rTrxR1 inhibitor = blocks rat thioredoxin reductase 1; Potency, µM (top dose mostly 114 µM), actives largely listed as inhibitors; actives 1% (n = 390,000); recombinant rTrxR1, NADPH fluorescence consumption, selenite substrate; O89049; note: nearly all actives have a fitted effect of over 65% in size
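Rat TrxR1 (90 nM in the dispensed reagent) was pre-reduced with 400 uM NADPH for 5 min at room temperature, then incubated with compound for 15 min. After 400 uM selenite was added, NADPH fluorescence (Ex 340/Em 450 nm) was followed for 8 min.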
FLuc counter 3 = counter-screen for Nrf2 inhibitors: firefly luciferase enzyme inhibition; AID 720522; shares compounds with Nrf2 block; actives 4% (n = 1,400); purified firefly luciferase, luminescence inhibition; Potency, µM (doses to about 57.5 µM), most hits filed as inhibitors; note: nearly all actives have a fitted effect of over 65% in size
A549 tox-2 = A549 cytotoxicity, Nrf2 inhibitor counterscreen. shares compounds with Nrf2 block. A549 ARE-Fluc cells, cytotoxicity counterscreen. Potency, µM (titrated, usually from 46.1 µM), actives largely listed as inhibitors. actives 2% (n = 1,400);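 note: cells exposed to compounds for 18 to 24 hours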
ARE-Fluc inh = confirmation of Nrf2 inhibitors in A549 ARE reporter cells; shares compounds with Nrf2 block; A549 ARE-firefly luciferase reporter, luminescence; Potency, µM (doses to about 46.1 µM), actives largely listed as inhibitors; actives 74% (n = 1,400); AID 720524; note: nearly all actives have a fitted effect of over 65% in size
Hits are given with their value; - = inactive; ? = inconclusive; . = no result shown. Calls come from the whole dose curve; as a rule, active = well fitted curve in the direction sought with a large enough effect; inconclusive = small, poorly fitted or top-dose-only effect, or another doubt; inactive = no such curve, though single readings can be large; an effect the other way counts as inactive or inconclusive.

SMILES | A549 tox-1 | GALK inh | TrxR1 substrate | Nrf2 block | Nrf2 activator | rTrxR1 inhibitor | FLuc counter 3 | A549 tox-2 | ARE-Fluc inh
COc1ccc(C(=O)N2CCN(c3ccc([N+](=O)[O-])c(NCCc4ccc(OC)c(OC)c4)c3)CC2)cc1 | ? | - | - | 2.9µM | - | - | - | - | 5.8µM
O=[N+]([O-])c1ccc(S(=O)(=O)CC2CSc3nc4ccccc4n32)cc1 (configuration not stated) | - | - | - | 5.17µM | - | ? | - | ? | 2.06µM
O=C(COc1ccccc1Cl)NCCCNC(=O)c1cccnc1 | - | - | - | 3.66µM | - | - | - | - | 9.2µM
CCC(CC)C(=O)OCC(=O)C1(O)CCC2C3CCC4=CC(=O)CCC4(C)C3C(O)CC21C (configuration not stated) | - | . | - | 0.326µM | - | - | - | - | 0.103µM
COc1ccc(CNc2ncnc3c2[nH]c2ccccc23)cc1 | - | - | - | 4.6µM | - | - | ? | - | 5.2µM
CCC(C)(C)c1ccc(OCCCC[n+]2cccc(C)c2)c(C(C)(C)CC)c1 | ? | - | - | 8.2µM | - | - | - | ? | 6.5µM
Cc1cnc2ccc3ccccc3c2c1C | . | . | - | . | . | ? | ? | - | 6.5µM
O=C(CCCc1nc(-c2ccccc2Cl)no1)NC1CCCC1 | - | - | - | 1.2µM | - | - | ? | - | 4.6µM
COc1cc(C)cc2oc(=O)c(CC(=O)NCCc3ccc(Cl)cc3)c(C)c12 | - | . | - | - | - | - | . | . | .
CCc1c(C)c2cc3c(c(C)c2oc1=O)OCN(CCc1ccccc1F)C3 | - | . | - | ? | - | ? | . | . | .
Cc1cc(C(=O)O)ccc1-n1c(C)cc(/C=C(/C#N)C(=O)Nc2ccccc2)c1C | - | - | - | 5.8µM | - | - | - | - | ?
COc1c(C)cc(C(=O)C2CCCN(Cc3c(C)n(C)n(-c4ccccc4)c3=O)C2)cc1C (configuration not stated) | - | - | - | ? | - | - | . | . | .
CCC1CCCCN1C(=O)c1cc(COc2ccc3ncccc3c2)on1 (configuration not stated) | ? | - | - | 2.1µM | - | - | - | - | .
CCC(C)C(NC(=O)CCC(=O)OCC(=O)[C@@]1(O)CCC2[C@@H]3CCC4=CC(=O)C=C[C@]4(C)C3[C@@H](O)C[C@@]21C)C(=O)O (some centres not stated) | - | - | - | 0.18µM | - | - | - | - | 0.21µM
CCN(CC)C(=O)C1CCCN(C(=O)c2cc(COc3ccc4ncccc4c3)on2)C1 (configuration not stated) | - | - | - | ? | - | - | . | . | .
COc1ccc(CNC(=O)CCCCCn2c(=O)[nH]c3ccccc3c2=O)cc1 | - | . | - | . | - | - | . | . | .
